# Data taken from article PMC7819943, “Rice protein-binding microarrays: a tool to detect cis-acting elements near promoter regions in rice”.
# Over roughly 68,000 sequences, “fluorescence intensity (a.u.)” has its median near 9,100; the highest 2% begin near 16,000. Only a selection was taken, and the highest values are over-represented in it overall.
# Target: OsWRKY34 (Oryza sativa, UniProt Q0JBA9 1-250)
# Experiment: protein-binding microarray (RPBM); PBS, 2% BSA, 51.3 ng/ul salmon testes DNA, 50 uM zinc acetate, 200 nM TF, 25 C, 1 h; high values mean tight binding
# Details: protein: recombinant; tags: N-terminal polyhistidine and DsRed monomer fusion (pET32a); label: CyDye5-dUTP incorporated in the synthesized complementary strand; 3' TTTTT single-stranded linker to array surface; dsDNA, one strand shown
# Procedure, shortened: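 Polyhistidine-tagged DsRed fusions of transcription factors, joined at the N-terminus, were expressed in E. coli BL21-CodonPlus and isolated on Ni–NTA. They were incubated at 200 nM for 1 h at 25 °C on a custom Agilent array, double-stranded and BSA-blocked, in PBS with 2% BSA, salmon testes DNA and 50 µM zinc acetate. The binding signal is per-feature fluorescence intensity (arbitrary units) read on an Axon 4000B scanner after washing.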
# OsWRKY34, sequence (Q0JBA9 entry or part of it): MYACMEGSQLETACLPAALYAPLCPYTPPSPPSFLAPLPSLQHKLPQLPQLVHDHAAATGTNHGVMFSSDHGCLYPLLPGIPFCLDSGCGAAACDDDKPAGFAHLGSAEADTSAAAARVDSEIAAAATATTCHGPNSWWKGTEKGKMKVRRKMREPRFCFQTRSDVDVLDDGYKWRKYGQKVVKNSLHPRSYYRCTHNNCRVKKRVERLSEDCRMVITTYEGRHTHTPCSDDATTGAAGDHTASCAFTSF
row,Sequence,binding signal
1,TTGTAGTCCGCTGCTTTCCCTTTCTTTTATCTTCTCTTTCCGGAGTCACCTAGTGCAG,8450 fluorescence intensity (a.u.)
2,CTCGTGGTCAAATCTGAATATCCGATACTTCCGTTTCAAACGGAGTCACCTAGTGCAG,8300 fluorescence intensity (a.u.)
3,CTGATTATACCATTGTTTTCGTTGCAACTAAATCTTGATACGGAGTCACCTAGTGCAG,9280 fluorescence intensity (a.u.)
4,GAGAGGAGGTGGTGGGAAGTGGCGGCTAGGGTTTGGGTGGCGGAGTCACCTAGTGCAG,11300 fluorescence intensity (a.u.)
5,CAGTTCTTCGTTCTTGTCTTTACTCTCATGATTTTCTCTTCGGAGTCACCTAGTGCAG,10900 fluorescence intensity (a.u.)
6,AACTTCTTGCATGTGCCTTTTTTATCATCTGCATATATTTCGGAGTCACCTAGTGCAG,10300 fluorescence intensity (a.u.)
7,CGTAGGTAAGTAGGGTTATTATAGTTATTTGTGTATATATCGGAGTCACCTAGTGCAG,9300 fluorescence intensity (a.u.)
8,CGTATCTGCTCTGTTTTTCATCTCCTGTCATTTGTCTAAACGGAGTCACCTAGTGCAG,18500 fluorescence intensity (a.u.)
9,CAGTTTCATCCCTAGGTGGTGGTGGCGGTGCGTGGAGTGACGGAGTCACCTAGTGCAG,16600 fluorescence intensity (a.u.)
10,TATATATACACACACACACAAACACACACACACACACACACGGAGTCACCTAGTGCAG,8720 fluorescence intensity (a.u.)
11,GTGGTTGGTTGGTGCGGTTGCGGCGGGTGATCGAACGATGCGGAGTCACCTAGTGCAG,12100 fluorescence intensity (a.u.)
12,AGAGGGGACTGGGGAGGGGAGGGGCGGCGCTCGCTGGCTTCGGAGTCACCTAGTGCAG,17500 fluorescence intensity (a.u.)
13,GACCGAGAGCAGGCGACGGGGTGGGTGGAGGTAGTGAGAACGGAGTCACCTAGTGCAG,9200 fluorescence intensity (a.u.)
14,TTCTTTGTTGGATTGATGATCGCTTTTGTGTGGGAGAGGTCGGAGTCACCTAGTGCAG,9380 fluorescence intensity (a.u.)
15,TAGTTTTCTCATGTTCATCAATTTAAATACCTAACAATACCGGAGTCACCTAGTGCAG,8180 fluorescence intensity (a.u.)
16,AATAATAAGAACGGTCAAACATATGCTAAAAAGTCAACGGCGGAGTCACCTAGTGCAG,11500 fluorescence intensity (a.u.)
17,GGGGAGGCGGGGTGGCGGGAGGGAAGGCGGCGGCGGCGCCCGGAGTCACCTAGTGCAG,12700 fluorescence intensity (a.u.)
18,CAAACAAAATGGGTTTCTTCTTACGGTTGTGGGCTTTTTCCGGAGTCACCTAGTGCAG,17400 fluorescence intensity (a.u.)
19,TTGTAAGTTAGGGACCTGTTGTATCTGATTTTTTGGTTGACGGAGTCACCTAGTGCAG,8210 fluorescence intensity (a.u.)
20,ACCATAAAGCCAAGTTTCATCCATAATCCTTATTTTTCATCGGAGTCACCTAGTGCAG,8670 fluorescence intensity (a.u.)
21,TCGGCCCGAGCGGTGGCGGTGGCGGTGGCGGAGGAGGAGGCGGAGTCACCTAGTGCAG,10100 fluorescence intensity (a.u.)
22,CTGTATTCATTAGGGTGGGACTGTATACTATAGTTATTATCGGAGTCACCTAGTGCAG,15700 fluorescence intensity (a.u.)
23,ATACTCGCTCCGTGTTTTAATATATGACGCTGTTGATTTTCGGAGTCACCTAGTGCAG,12700 fluorescence intensity (a.u.)

row,Sequence,binding signal
1,TGCAAGCTCCGCCGTTTGTGTGTAATGGGGTTTCCCAAATCGGAGTCACCTAGTGCAG,8230 fluorescence intensity (a.u.)
2,GCTTTGTTCTGATTCCTTCACAGTTATTTGATATTTTCCTCGGAGTCACCTAGTGCAG,8710 fluorescence intensity (a.u.)
3,CTAGGAGGAGGATTAGTTCTTGCGCATCGCTTCTGAGCTCCGGAGTCACCTAGTGCAG,8200 fluorescence intensity (a.u.)
4,CTGCTCGGAGCACACACAACCACCACTCACCACCAACATGCGGAGTCACCTAGTGCAG,9280 fluorescence intensity (a.u.)
5,ATATATATATATATATATATATATATATATATGTATGTATCGGAGTCACCTAGTGCAG,10100 fluorescence intensity (a.u.)
6,GCACAAGGCAGATGGAGGTTGTACAGCTATTATTATTTCACGGAGTCACCTAGTGCAG,8380 fluorescence intensity (a.u.)
7,TTTGTGTGTCTTGTTTATATGTGCACATATCTTGTCTTGTCGGAGTCACCTAGTGCAG,8370 fluorescence intensity (a.u.)
8,TTCTGAACCGTGTTAAAATGCTACAAAATTTTCCCTTTTTCGGAGTCACCTAGTGCAG,8570 fluorescence intensity (a.u.)
9,GACGCTGTTGACTTTTTCTCACATGTTTGACCATTCGTCTCGGAGTCACCTAGTGCAG,28900 fluorescence intensity (a.u.)
10,TATTTAACACCGTTGACTTTTTAGCACATGTTTGACCGTTCGGAGTCACCTAGTGCAG,38200 fluorescence intensity (a.u.)
11,ACAACACGCCGCCTCGCCTGCCCATCCCGTCCAACCCACGCGGAGTCACCTAGTGCAG,9200 fluorescence intensity (a.u.)
12,TGACACCGTTGACTTTTCGACCAATGTTTGACCATTCGTTCGGAGTCACCTAGTGCAG,24400 fluorescence intensity (a.u.)
13,GGTTTCCGTGGTGGGCCGGTTTGGGCTTTTCTTTTTTACACGGAGTCACCTAGTGCAG,18500 fluorescence intensity (a.u.)
14,CCCATCGCATCTTTCCCACTCGCCCCACGCCCGCACGTCTCGGAGTCACCTAGTGCAG,18800 fluorescence intensity (a.u.)
15,GTTTTGACTTTTTTTTCTAATAAAATTTCTTTTATGTTTGCGGAGTCACCTAGTGCAG,18600 fluorescence intensity (a.u.)
16,CTCCCGAGGAAGATGACGAGGAGTCAGTCAACAGTTGACTCGGAGTCACCTAGTGCAG,8130 fluorescence intensity (a.u.)
17,TAACCAGAGTAAATTTTTGGCCAACTTAAGTGCTTTCATACGGAGTCACCTAGTGCAG,9070 fluorescence intensity (a.u.)
18,ACGGTGTATATTTGTGGTGTGGCGGGTGTGGCATTGGATTCGGAGTCACCTAGTGCAG,16700 fluorescence intensity (a.u.)
19,GAAGCCCACCCAATTCGATTTTTTGGGCCGCCCCACCTTTCGGAGTCACCTAGTGCAG,8790 fluorescence intensity (a.u.)
20,ATGCCCTGTTACCTGTGTGTGATTTCTTTGTGCTCCATAACGGAGTCACCTAGTGCAG,17600 fluorescence intensity (a.u.)
21,GGCGGCCAGATCCGGGGCTGGGGAGGCGACGGCGGCGGGGCGGAGTCACCTAGTGCAG,8710 fluorescence intensity (a.u.)
22,GTTCTGACTGTTGTGTTGTGGGTGTTTGGTTTATGAGCAGCGGAGTCACCTAGTGCAG,8430 fluorescence intensity (a.u.)
23,GAGGTTAGCTCGCCTCTGATTGGGTTGGTTGGGTGGTCGGCGGAGTCACCTAGTGCAG,10100 fluorescence intensity (a.u.)
